PAFAH2 inh: PAFAH2 (human) inhibition; Q99487; recombinant PAFAH2, FP-rhodamine activity probe, fluorescence polarization; inhibition, % at 3.39 µM; 340,000 compounds, 0.99% hits;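 active means inhibition above the mean over all tested compounds plus 3 SD, cut at about 30% in these data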;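 further: inhibitors block probe labeling of enzyme so polarization drops; 0% = enzyme with DMSO and 100% = wells lacking PAFAH2 protein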
pPAFAH FP inh: pPAFAH (human) enzyme inhibition; recombinant pPAFAH, FP-rhodamine probe fluorescence polarization; AID 463082; Q13093; inhibition, % at 3.39 µM; 330,000 compounds, 1.5% hits;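 active means inhibition above the mean inhibition across the screen plus 3 SD, cut at about 25% in these data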;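 further: inhibitors block binding of the rhodamine activity-based probe so polarization drops; 0% = enzyme with DMSO and 100% = wells lacking pPAFAH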
Fam108B inh: blocks mouse Fam108B hydrolase in RBBP9 counter-screen; recombinant Fam108B, FP-Rh probe fluorescence polarization; inhibition, % at 9.51 µM; 300,000 compounds, 0.33% hits; AID 1947;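 active means inhibition above the screen mean inhibition plus 3 SD, computed separately per campaign, cut at about 18% in these data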;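 further: inhibitors lower polarization as less probe binds the enzyme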
PAFAH1B2 inh: PAFAH1B2 (human) inhibition; 340,000 compounds, 1.2% hits; P68402; recombinant PAFAH1B2, FP-rhodamine activity probe, fluorescence polarization; inhibition, % at 3.39 µM; AID 492953;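 active means inhibition above the mean of all tested compounds plus 3 SD, cut at about 24% in these data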;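 further: 0% = enzyme with DMSO and 100% = wells lacking PAFAH1B2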
Target sequence (P68402 whole entry, looked up): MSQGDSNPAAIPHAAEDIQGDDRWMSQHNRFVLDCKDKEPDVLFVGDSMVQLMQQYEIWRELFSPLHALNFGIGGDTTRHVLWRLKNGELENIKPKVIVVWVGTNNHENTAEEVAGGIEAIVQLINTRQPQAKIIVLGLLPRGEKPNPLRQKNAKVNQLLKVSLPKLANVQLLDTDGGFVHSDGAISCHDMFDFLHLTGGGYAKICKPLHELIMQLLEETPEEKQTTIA
PAFAH1B3 inh: inhibitors of human PAFAH1B3. Q15102. recombinant PAFAH1B3, FP-rhodamine probe, fluorescence polarization. inhibition, % at 3.39 µM. 340,000 compounds, 0.28% hits. AID 492972;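 active means inhibition above the screen-wide average of all tested compounds plus 3 SD, cut at about 25% in these data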;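 further: 0% = enzyme with DMSO only and 100% = wells lacking PAFAH1B3 protein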
Target sequence (Q15102 whole entry, looked up): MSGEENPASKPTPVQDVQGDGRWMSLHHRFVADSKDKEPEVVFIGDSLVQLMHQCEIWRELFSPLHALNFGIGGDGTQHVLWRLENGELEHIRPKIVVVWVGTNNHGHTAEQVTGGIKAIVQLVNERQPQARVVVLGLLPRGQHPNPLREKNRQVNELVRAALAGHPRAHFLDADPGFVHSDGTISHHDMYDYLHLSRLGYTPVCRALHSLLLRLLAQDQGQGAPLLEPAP
PME-1 inh: PME-1 (human) inhibition. inhibition, % at 5.9 µM. recombinant PME-1, FP-Rh probe fluorescence polarization. Q9Y570. AID 2130. 320,000 compounds, 0.53% hits;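 active means inhibition above the campaign mean of all compounds plus 3 SD, cut at about 26% in these data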;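 further: competitive labeling of PME-1 active site by serine hydrolase directed probe; 0% = PME-1 with DMSO and 100% = wells lacking PME-1 enzyme; inhibitors block probe labeling so polarization falls and inhibition rises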
* hit, by the source's call. Rows were chosen to be rich in hits. Some 2.9% of all compounds tested hit in one or more screens of this group.

How did CC(C)C(C(=O)NCC1CCCO1)N(C(=O)CNS(=O)(=O)c1ccccc1)c1ccc(F)cc1 (stereo not given) do in these assays?
PAFAH2 inh: 1; pPAFAH FP inh: -4; Fam108B inh: 1; PAFAH1B2 inh: 3; PAFAH1B3 inh: 1; PME-1 inh: 0

How did CC1CCCC(C)N1C(=O)COC(=O)c1n[nH]c(=O)c2ccccc12 (stereo not given) do in these assays?
PAFAH2 inh: 1; pPAFAH FP inh: 1; PAFAH1B2 inh: 8; PAFAH1B3 inh: 10; PME-1 inh: 0

What do the screens show for `[O-][n+]1onc2c1CCc1nnccc1-2`?
PAFAH2 inh: 8; pPAFAH FP inh: 1; Fam108B inh: -1; PAFAH1B2 inh: 3; PAFAH1B3 inh: 7; PME-1 inh: -2

Results for N#CC1=C(N)NC(SCC(=O)c2ccc(Cl)cc2)=C(C#N)C12CCCC2 ?
PAFAH2 inh: 3; pPAFAH FP inh: 6; Fam108B inh: -3; PAFAH1B2 inh: 10; PAFAH1B3 inh: 3; PME-1 inh: 7

What do the screens show for `O=c1cc(-c2ccccc2)nc(SCc2ccc(Cl)cc2)[nH]1`?
PAFAH2 inh: 5; pPAFAH FP inh: 2; Fam108B inh: -5; PAFAH1B2 inh: 24*; PAFAH1B3 inh: 5; PME-1 inh: 0

What do the screens show for `CN(CC(=O)Nc1ccc(F)cc1)C(=O)COC(=O)c1ccc(=O)n(Cc2ccccc2)n1`?
PAFAH2 inh: 2; pPAFAH FP inh: 29*; PAFAH1B2 inh: 5; PAFAH1B3 inh: 3; PME-1 inh: 5

How did Cc1cc(C)c(S(=O)(=O)Nc2cccc(C(=O)O)c2)cc1S(=O)(=O)Nc1cccc(C(=O)O)c1 do in these assays?
PAFAH2 inh: 8; pPAFAH FP inh: 0; Fam108B inh: -1; PAFAH1B2 inh: 7; PAFAH1B3 inh: 10; PME-1 inh: 2

How did CC(C)NC(=O)CC1C(=O)NCCN1CC(c1ccccc1)c1ccccc1 (stereo not given) do in these assays?
PAFAH2 inh: -2; pPAFAH FP inh: 29*; Fam108B inh: -1; PAFAH1B2 inh: -1; PAFAH1B3 inh: 8; PME-1 inh: 2

How did CSC(=Nc1ccccc1)N=C(SCc1ccccc1)N(C)C do in these assays?
PAFAH2 inh: 2; PAFAH1B2 inh: 1; PAFAH1B3 inh: 8

How did O=C(Cn1ncn2nc(-c3ccccc3)cc2c1=O)NCc1ccccn1 do in these assays?
PAFAH2 inh: 5; pPAFAH FP inh: 3; Fam108B inh: 2; PAFAH1B2 inh: 4; PAFAH1B3 inh: 5; PME-1 inh: 1

How did COC(=O)C1=CN(c2ccc(OC)cc2)C=C(C(=O)OC)C1c1ccc(C)c([N+](=O)[O-])c1 do in these assays?
PAFAH2 inh: -3; pPAFAH FP inh: 0; Fam108B inh: -1; PAFAH1B2 inh: -1; PAFAH1B3 inh: 7; PME-1 inh: -6

What do the screens show for `O=C(CSc1nnc(CCc2ccccc2)n1-c1ccc(Cl)cc1)NCc1ccccc1`?
PAFAH2 inh: 5; pPAFAH FP inh: 35*; Fam108B inh: 2; PAFAH1B2 inh: 9; PAFAH1B3 inh: 5; PME-1 inh: 11

What do the screens show for `O=C(COC(=O)C1=Cc2ccccc2OC1)NCc1ccc(F)cc1`?
PAFAH2 inh: 7; PAFAH1B2 inh: -3; PAFAH1B3 inh: 4

What do the screens show for `CC#CCN1c2ccccc2[C@]23C[C@@H](C(=O)OC)N(C(=O)c4cc(C)oc4C)C2=NC(C(=O)OC)=C(C(=O)OC)[C@H]13`?
PAFAH2 inh: -5; pPAFAH FP inh: 3; Fam108B inh: 0; PAFAH1B2 inh: 0; PAFAH1B3 inh: -3; PME-1 inh: 28*

Results for O=c1c(O)c(-c2ccc(O)c(O)c2)oc2cc(O)ccc12 ?
PAFAH2 inh: 66*; PAFAH1B2 inh: 15; PAFAH1B3 inh: 38*

Results for COc1ccc(S(=O)(=O)NC2CCCC2)cc1C(N)=O ?
PAFAH2 inh: 7; PAFAH1B2 inh: -1; PAFAH1B3 inh: 8

What do the screens show for `CSc1ccc(/C=C(/NC(=O)c2ccco2)C(=O)N2CCOCC2)cc1`?
PAFAH2 inh: -1; pPAFAH FP inh: 1; Fam108B inh: 1; PAFAH1B2 inh: 0; PAFAH1B3 inh: 8; PME-1 inh: 2

What do the screens show for `Nc1[nH]nc2ncc3cc4ccccc4nc3c12`?
PAFAH2 inh: 1; pPAFAH FP inh: 30*; Fam108B inh: 4; PAFAH1B2 inh: 1; PAFAH1B3 inh: 1; PME-1 inh: 7

What do the screens show for `CCC(C)NC(=O)COc1ccc(OCc2ccccc2)cc1` (stereo not given)?
PAFAH2 inh: 8; pPAFAH FP inh: 6; Fam108B inh: 0; PAFAH1B2 inh: 27*; PAFAH1B3 inh: 4; PME-1 inh: 5

How did O=C(O)C1=CC[C@@H](c2ccc(Cl)cc2)N(S(=O)(=O)c2ccc(Cl)cc2)[C@H]1c1ccc(Br)cc1 do in these assays?
PAFAH2 inh: -7; pPAFAH FP inh: 21; PAFAH1B2 inh: 88*; PAFAH1B3 inh: 3

What do the screens show for `O=C(NC1CC1)C1CCN(S(=O)(=O)c2cc([N+](=O)[O-])ccc2Cl)CC1`?
PAFAH2 inh: 12; pPAFAH FP inh: 32*; PAFAH1B2 inh: 5; PAFAH1B3 inh: 9; PME-1 inh: -1

Results for CCOC(=O)N1C(=O)NC(=O)C1c1ccc(Cl)cc1 (stereo not given) ?
PAFAH2 inh: -7; PAFAH1B2 inh: 3; PAFAH1B3 inh: 5

Results for N#CC1=C(N)C(C#N)(C#N)C(c2cccnc2)C2CN(C(=O)OCc3ccccc3)CC=C12 (stereo not given) ?
PAFAH2 inh: 16; pPAFAH FP inh: 9; Fam108B inh: 0; PAFAH1B2 inh: 2; PAFAH1B3 inh: -2; PME-1 inh: 28*

What do the screens show for `NC1=NC(=Nc2cccc(S(N)(=O)=O)c2)c2ccccc21`?
PAFAH2 inh: -1; pPAFAH FP inh: 3; Fam108B inh: 0; PAFAH1B2 inh: 3; PAFAH1B3 inh: 10; PME-1 inh: 1

Results for CCOC(=O)C1=C(COC(=O)c2ccc([N+](=O)[O-])s2)NC(=O)NC1C (stereo not given) ?
PAFAH2 inh: 36*; pPAFAH FP inh: 4; PAFAH1B2 inh: 11; PAFAH1B3 inh: 52*

How did COc1cc(/C=N/N2CCCCC2)cc([N+](=O)[O-])c1O do in these assays?
PAFAH2 inh: 6; pPAFAH FP inh: 28*; Fam108B inh: 4; PAFAH1B2 inh: -1; PAFAH1B3 inh: 11; PME-1 inh: -1

Results for Nc1nc(SCC(=O)C23CC4CC(CC(C4)C2)C3)n[nH]1 ?
PAFAH2 inh: 0; pPAFAH FP inh: 3; Fam108B inh: 4; PAFAH1B2 inh: 27*; PAFAH1B3 inh: -2; PME-1 inh: -1

How did O=C(NCCN1CCOCC1)c1cccc(S(=O)(=O)Nc2cc(Cl)ccc2Cl)c1 do in these assays?
PAFAH2 inh: 7; PAFAH1B2 inh: 4; PAFAH1B3 inh: 9
